Assay [1] has as its target T1, Serine/threonine-protein kinase TBK1 (Homo sapiens) (UniProt Q9UHD2).
T1 sequence (whole entry): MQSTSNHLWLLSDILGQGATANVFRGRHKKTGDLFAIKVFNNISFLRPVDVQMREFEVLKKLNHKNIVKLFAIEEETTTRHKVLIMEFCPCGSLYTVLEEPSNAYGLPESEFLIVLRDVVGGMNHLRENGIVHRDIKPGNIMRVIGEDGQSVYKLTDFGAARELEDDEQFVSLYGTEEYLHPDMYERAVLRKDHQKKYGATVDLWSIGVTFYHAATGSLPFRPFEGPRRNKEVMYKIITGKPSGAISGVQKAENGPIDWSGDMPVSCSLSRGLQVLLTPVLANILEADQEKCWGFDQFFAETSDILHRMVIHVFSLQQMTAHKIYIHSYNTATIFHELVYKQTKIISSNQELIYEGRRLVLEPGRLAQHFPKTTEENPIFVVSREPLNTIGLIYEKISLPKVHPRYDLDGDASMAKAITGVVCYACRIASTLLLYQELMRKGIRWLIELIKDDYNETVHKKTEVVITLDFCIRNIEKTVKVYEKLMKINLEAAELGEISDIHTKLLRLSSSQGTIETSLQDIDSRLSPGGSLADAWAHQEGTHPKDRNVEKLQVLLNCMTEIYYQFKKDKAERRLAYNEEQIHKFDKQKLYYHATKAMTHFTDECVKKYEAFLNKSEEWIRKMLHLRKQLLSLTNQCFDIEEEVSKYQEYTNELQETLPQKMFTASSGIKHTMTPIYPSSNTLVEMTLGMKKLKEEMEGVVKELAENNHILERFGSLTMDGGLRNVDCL
Conditions: at 10 µM.

Assay [2] addresses T2, TGF-beta receptor type-1 (Homo sapiens) (UniProt P36897).
T2 sequence (whole entry): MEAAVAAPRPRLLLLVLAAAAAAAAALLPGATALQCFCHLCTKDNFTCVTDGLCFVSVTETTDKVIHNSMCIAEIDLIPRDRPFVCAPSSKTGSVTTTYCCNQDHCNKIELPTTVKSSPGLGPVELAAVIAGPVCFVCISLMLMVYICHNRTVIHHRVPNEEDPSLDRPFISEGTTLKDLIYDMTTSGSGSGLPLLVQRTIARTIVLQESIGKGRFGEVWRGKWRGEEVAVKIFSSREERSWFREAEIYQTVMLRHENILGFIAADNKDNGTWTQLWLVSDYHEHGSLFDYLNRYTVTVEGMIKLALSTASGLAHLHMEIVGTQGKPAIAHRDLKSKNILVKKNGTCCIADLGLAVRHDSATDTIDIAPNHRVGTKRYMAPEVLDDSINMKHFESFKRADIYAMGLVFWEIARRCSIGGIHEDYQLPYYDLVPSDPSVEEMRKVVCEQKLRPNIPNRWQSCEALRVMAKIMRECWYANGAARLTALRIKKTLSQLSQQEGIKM
Conditions: at 1 µM.

In assay [3] the target is T2, TGF-beta receptor type-1 (Homo sapiens). Conditions: at 10 µM.
The target in assay [4] is Insulin-like growth factor 1 receptor (Homo sapiens) (UniProt P08069). Conditions: at 1 µM.
Chain of Insulin-like growth factor 1 receptor (Homo sapiens) (P08069 31-736 limits assumed): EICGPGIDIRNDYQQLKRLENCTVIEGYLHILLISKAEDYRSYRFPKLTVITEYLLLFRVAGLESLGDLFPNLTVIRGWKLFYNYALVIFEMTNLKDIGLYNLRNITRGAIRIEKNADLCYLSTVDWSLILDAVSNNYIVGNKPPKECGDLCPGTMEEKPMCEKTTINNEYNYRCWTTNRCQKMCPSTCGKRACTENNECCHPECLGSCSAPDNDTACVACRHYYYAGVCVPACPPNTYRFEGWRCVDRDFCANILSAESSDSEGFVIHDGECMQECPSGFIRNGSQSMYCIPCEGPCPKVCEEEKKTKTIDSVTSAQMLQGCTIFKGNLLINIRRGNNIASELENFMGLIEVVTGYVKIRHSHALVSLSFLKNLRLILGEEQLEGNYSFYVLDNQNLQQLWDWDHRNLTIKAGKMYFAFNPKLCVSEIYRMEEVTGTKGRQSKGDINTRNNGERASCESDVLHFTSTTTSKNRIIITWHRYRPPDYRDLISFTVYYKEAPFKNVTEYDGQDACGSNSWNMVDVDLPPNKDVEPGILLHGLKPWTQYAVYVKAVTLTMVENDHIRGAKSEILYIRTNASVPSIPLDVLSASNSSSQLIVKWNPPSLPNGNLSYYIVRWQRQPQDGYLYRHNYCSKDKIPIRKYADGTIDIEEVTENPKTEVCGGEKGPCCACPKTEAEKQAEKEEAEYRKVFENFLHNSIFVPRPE
Chain of Insulin-like growth factor 1 receptor (Homo sapiens) (P08069 741-1367 limits assumed): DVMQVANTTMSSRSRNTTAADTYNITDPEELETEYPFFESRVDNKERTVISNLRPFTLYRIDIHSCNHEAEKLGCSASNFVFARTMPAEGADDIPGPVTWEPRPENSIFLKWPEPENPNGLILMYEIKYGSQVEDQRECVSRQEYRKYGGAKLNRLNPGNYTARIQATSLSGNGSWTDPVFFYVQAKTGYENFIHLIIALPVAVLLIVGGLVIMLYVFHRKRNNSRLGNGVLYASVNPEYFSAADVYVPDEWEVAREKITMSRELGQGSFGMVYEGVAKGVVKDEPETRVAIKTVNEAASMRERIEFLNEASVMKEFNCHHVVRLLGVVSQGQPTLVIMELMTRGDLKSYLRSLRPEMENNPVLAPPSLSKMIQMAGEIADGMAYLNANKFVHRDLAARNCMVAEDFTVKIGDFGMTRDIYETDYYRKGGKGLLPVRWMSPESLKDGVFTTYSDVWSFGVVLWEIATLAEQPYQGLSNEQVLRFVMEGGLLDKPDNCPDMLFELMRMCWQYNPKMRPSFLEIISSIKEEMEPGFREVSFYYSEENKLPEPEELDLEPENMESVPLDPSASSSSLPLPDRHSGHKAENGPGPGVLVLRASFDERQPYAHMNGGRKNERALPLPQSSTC
For assay [5] the target is unchanged. Conditions: at 10 µM.
Assay [6] has as its target T3, Inhibitor of nuclear factor kappa-B kinase subunit alpha (Homo sapiens) (UniProt O15111).
T3 sequence (whole entry): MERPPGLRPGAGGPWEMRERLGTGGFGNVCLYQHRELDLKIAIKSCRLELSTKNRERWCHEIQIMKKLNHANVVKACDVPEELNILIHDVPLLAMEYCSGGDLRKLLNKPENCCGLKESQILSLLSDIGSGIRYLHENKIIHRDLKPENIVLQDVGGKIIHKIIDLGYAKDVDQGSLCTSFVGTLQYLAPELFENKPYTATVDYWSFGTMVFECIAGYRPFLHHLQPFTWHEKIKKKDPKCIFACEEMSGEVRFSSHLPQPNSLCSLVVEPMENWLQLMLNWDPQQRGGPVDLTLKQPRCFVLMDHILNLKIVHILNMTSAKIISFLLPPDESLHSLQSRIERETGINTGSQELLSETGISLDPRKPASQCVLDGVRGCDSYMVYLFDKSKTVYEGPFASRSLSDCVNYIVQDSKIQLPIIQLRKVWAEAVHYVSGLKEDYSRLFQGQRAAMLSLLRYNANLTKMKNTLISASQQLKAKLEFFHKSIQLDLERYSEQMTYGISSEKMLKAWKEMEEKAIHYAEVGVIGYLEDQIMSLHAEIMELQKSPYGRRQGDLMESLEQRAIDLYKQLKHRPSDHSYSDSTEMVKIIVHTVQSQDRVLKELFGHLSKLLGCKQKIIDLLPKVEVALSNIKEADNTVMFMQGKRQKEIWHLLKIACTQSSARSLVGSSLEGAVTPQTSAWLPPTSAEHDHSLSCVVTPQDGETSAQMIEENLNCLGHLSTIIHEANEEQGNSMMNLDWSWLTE
Conditions: at 1 µM.

Assay [7] deals with T3, Inhibitor of nuclear factor kappa-B kinase subunit alpha (Homo sapiens). Conditions: at 10 µM.
Assay [8] concerns the target T4, Inhibitor of nuclear factor kappa-B kinase subunit beta (Homo sapiens) (UniProt O14920).
T4 sequence (whole entry): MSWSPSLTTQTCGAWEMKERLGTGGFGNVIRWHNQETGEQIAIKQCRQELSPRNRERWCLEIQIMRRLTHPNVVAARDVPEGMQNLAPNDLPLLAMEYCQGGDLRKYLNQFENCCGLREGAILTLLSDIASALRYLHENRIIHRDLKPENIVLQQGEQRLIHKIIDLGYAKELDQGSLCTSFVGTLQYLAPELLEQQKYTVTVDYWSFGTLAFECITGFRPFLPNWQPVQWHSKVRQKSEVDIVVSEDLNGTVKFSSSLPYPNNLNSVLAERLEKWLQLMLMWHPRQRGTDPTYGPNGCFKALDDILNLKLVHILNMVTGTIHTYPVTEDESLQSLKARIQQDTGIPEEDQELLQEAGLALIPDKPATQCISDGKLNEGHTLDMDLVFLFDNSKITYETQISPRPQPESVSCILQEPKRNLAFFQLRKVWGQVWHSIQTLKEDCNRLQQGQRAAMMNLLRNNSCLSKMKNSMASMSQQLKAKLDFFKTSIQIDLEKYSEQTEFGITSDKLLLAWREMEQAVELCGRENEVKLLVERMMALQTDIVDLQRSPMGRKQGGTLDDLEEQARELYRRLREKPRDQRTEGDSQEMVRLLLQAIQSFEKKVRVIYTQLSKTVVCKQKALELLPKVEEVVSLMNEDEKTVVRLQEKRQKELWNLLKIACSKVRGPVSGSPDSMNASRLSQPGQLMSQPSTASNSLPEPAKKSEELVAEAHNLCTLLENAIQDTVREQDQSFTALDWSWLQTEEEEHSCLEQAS
Conditions: at 1 µM.

Assay [9] concerns the target T4, Inhibitor of nuclear factor kappa-B kinase subunit beta (Homo sapiens). Conditions: at 10 µM.
The target of assay [10] is Insulin receptor (Homo sapiens) (UniProt P06213). Conditions: at 1 µM.
Chain of Insulin receptor (Homo sapiens) (P06213 28-758 limits assumed): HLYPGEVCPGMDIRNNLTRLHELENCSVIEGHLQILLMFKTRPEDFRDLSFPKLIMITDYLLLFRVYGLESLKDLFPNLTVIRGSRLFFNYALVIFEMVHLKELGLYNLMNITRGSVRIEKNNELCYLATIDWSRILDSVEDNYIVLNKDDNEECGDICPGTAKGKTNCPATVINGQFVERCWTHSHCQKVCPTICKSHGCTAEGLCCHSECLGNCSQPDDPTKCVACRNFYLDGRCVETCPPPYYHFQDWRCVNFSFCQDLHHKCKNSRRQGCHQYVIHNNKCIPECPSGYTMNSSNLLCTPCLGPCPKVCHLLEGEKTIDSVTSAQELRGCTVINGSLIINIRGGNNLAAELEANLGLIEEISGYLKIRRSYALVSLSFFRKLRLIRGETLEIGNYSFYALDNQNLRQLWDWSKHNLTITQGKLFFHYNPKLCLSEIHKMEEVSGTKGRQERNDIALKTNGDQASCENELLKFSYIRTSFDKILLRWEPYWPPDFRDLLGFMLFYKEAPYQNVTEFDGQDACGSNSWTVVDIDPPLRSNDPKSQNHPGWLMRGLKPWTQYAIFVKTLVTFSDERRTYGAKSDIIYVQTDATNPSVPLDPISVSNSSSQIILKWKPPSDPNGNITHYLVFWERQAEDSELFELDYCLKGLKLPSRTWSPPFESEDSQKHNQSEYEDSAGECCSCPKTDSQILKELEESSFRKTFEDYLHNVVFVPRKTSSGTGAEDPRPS
Chain of Insulin receptor (Homo sapiens) (P06213 763-1382 limits assumed): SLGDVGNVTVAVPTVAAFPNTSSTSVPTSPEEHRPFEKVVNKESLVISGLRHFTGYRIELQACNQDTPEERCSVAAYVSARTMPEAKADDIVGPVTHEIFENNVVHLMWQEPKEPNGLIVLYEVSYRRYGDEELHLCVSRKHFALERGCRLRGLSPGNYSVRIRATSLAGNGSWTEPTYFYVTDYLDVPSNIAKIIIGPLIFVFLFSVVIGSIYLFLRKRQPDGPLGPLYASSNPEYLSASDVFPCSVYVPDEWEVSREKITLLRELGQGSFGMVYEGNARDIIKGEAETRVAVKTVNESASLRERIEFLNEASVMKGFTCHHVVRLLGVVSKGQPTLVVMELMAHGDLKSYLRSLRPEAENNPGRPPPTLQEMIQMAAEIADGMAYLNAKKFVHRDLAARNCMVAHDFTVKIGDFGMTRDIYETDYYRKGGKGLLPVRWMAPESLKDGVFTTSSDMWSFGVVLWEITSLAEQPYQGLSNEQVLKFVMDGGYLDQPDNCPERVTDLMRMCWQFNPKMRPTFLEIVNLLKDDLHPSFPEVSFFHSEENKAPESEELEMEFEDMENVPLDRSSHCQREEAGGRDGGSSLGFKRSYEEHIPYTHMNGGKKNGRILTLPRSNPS

Results on 1 compound are retold here after ChEMBL document CHEMBL2218924, “A broad activity screen in support of a chemogenomic map for kinase signalling research and drug discovery” (Biochem J, 2013).

Usually residual activity stands for the signal under treatment as a percentage of the control signal.

Turning to `CO[C@H]1C[C@@H]2CC[C@@H](C)[C@@](O)(O2)C(=O)C(=O)N2CCCC[C@H]2C(=O)O[C@H]([C@H](C)C[C@@H]2CC[C@@H](O)[C@H](OC)C2)CC(=O)[C@H](C)/C=C(\C)[C@@H](O)[C@@H](OC)C(=O)[C@H](C)C[C@H](C)/C=C/C=C/C=C/1C`, the residual activity was 55% in assay [1]; 82% in [2]; 78% in assay [3]; 96% in assay [4]; 74% in assay [5]; 121% in assay [6]. For the same compound, the residual activity was 148% in assay [7], 104% in assay [8], 124% in [9] and 107% in assay [10].
